Calls of active or inactive are those of the source. Rule for the calls: active = hit-call score of the fitted dose curve at least 0.9, where 1 is the maximum; inactive = score below 0.9.
What follows are molecules tested against Hepatocyte nuclear factor 6 (Homo sapiens) (UniProt Q9UBC0) (assay: ATG_HNF6_CIS: Attagene CIS-FACTORIAL HepG2 Assay for human Hepatocyte Nuclear Factor 6 (HNF6) (AID 2282952)). Details: HepG2 Attagene cis-factorial HNF6 reporter transcription; actives raise or lower the signal.
In short: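 Cells are HepG2 carrying transiently transfected cis-promoter reporter units. Treatment lasts 24 h, after which reporter transcripts are reverse-transcribed, amplified, FAM-labelled and sized by capillary electrophoresis. DMSO serves as baseline.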

Hepatocyte nuclear factor 6 (Homo sapiens), sequence (Q9UBC0 whole entry, looked up): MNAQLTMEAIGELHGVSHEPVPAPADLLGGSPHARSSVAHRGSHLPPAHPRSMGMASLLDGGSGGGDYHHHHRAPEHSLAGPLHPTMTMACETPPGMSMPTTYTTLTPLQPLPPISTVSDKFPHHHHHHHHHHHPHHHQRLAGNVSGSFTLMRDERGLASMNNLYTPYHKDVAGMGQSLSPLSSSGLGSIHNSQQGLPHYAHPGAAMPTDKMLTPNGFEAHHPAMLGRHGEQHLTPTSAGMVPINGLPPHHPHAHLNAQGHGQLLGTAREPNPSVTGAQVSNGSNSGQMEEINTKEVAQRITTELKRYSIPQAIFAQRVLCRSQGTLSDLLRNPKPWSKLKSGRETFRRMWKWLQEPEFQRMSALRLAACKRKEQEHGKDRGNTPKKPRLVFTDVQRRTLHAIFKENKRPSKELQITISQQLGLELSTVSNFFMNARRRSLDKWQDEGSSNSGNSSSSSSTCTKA

SMILES	outcome
Nc1ccc(-c2ccc(N)c(N)c2)cc1N	inactive
CCOP(O)OCC	inactive
C#CC1(O)CCCCC1	inactive
O=c1[nH]c(Cl)c(Cl)cc1Cl	inactive
CCC(C)c1cc(C(C)(C)C)cc(-n2nc3ccccc3n2)c1O (centres undefined)	inactive
[CH3][Sn]([Cl])([Cl])[Cl]	inactive
Nc1c(Cl)c(Cl)c(Cl)c(Cl)c1Cl	inactive
COC(=O)c1ccccc1S(=O)(=O)NC(=O)Nc1nc(C)cc(C)n1	inactive
Nc1ccccc1C(=O)OCCc1ccccc1	inactive
N#Cc1cccc(C#N)c1	inactive
O=C(O)CCCc1ccc(N(CCCl)CCCl)cc1	inactive
Nc1cc(Cl)cc(Cl)c1	inactive
COc1ncc(F)c2nc(S(=O)(=O)Nc3c(F)cccc3F)nn12	inactive
COC(C)(C)CCC[C@H](C)C/C=C/C(C)=C/C(=O)OC(C)C	inactive
[CH3][Sn]([CH3])([Cl])[Cl]	inactive
BrCBr	inactive
CCc1cccc(C)c1N(C(=O)CCl)[C@@H](C)COC	inactive
O=P1(NCCCl)OCCCN1CCCl (centres undefined)	inactive
CC(Cc1ccc(C(C)(C)C)cc1)CN1C[C@@H](C)O[C@@H](C)C1 (some centres undefined)	inactive
O=C(O)c1cc[c]([Hg][Cl])cc1	inactive

SMILES	outcome
C[N+](C)(C)CC(=O)O	inactive
O=S(=O)(c1ccccc1)c1ccccc1	inactive
Clc1ccc(-c2ccccc2)cc1	inactive
CN(C)C(=O)C(c1ccccc1)c1ccccc1	inactive
C=CCc1ccc(OC(=O)Cc2ccccc2)c(OC)c1	inactive
O=P(O)(Oc1ccccc1)Oc1ccccc1	inactive
CC1CCCC1.[C-]#[O+].[C-]#[O+].[C-]#[O+].[Mn]	inactive
O=C(O)COc1ccccc1	inactive
[Cl][Sb]([Cl])[Cl]	inactive
CCC(=O)c1ccc(Cl)cc1	inactive
Cc1ccc(N(SC(F)(Cl)Cl)S(=O)(=O)N(C)C)cc1	inactive
CC1(C)CC(=O)CC(C)(C)N1[O]	inactive
SCc1ccco1	inactive
O=CNC(N1CCN(C(NC=O)C(Cl)(Cl)Cl)CC1)C(Cl)(Cl)Cl (centres undefined)	inactive
Oc1cc(Cl)ccc1Cl	inactive
O=[N+]([O-])c1cc(C(F)(F)F)c(Cl)c([N+](=O)[O-])c1Cl	inactive
C[C@]12CCC(=O)C(O)=C1CC[C@@H]1[C@@H]2CC[C@]2(C)C(=O)CC[C@@H]12	inactive
CSc1nc(N=[N+]=[N-])nc(NC(C)C)n1	inactive
O=[N+]([O-])O.O=[N+]([O-])O.[Cd]	inactive

Source: PubChem BioAssay (EPA / NIEHS)
